# MEKK2 mut-MEK5 – signal of MEK5 binding to mutant human MEKK2 PB1 domain; percent response, % at 10 µM; AID 1530; 290,000 tested, 0.35% active; bead flow cytometry, Alexa488-MEK5 binding to MEKK2 mutant; in the data active = percent response above about 24%, passing the limit was not always enough
# GRK2 aptamer HTS – human GRK2 inhibition via aptamer displacement; inhibition of aptamer binding, % at 10 µM; P25098; bead flow cytometry, FAM-aptamer displacement from GRK2; 330,000 tested, 0.59% active;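 active = inhibition of aptamer binding above 40%, roughly 3 SD of noise, on plates passing a quality check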;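 also: median bead fluorescence of bound FAM aptamer so fluorescent compounds give negative values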
# MEKK2wt PB1 HTS – raises or lowers MEK5 binding to wildtype human MEKK2 PB1 domain. Q9Y2U5. bead flow cytometry, Alexa488-MEK5 binding to MEKK2 WT; actives lie on both sides. binding response (% of control), % at 10 µM. 290,000 tested, 1.1% active. AID 1531; in the data active = binding response below about 67% or above about 130%
# MEKK3 PB1 HTS – MEKK3-MEK5 PB1 interaction, increase or decrease. Q99759. bead-based flow cytometry, Alexa488-MEK5 binding to MEKK3; actives lie on both sides; 0 = blocked by unlabeled MEK5, 100 = vehicle. AID 1529. binding response (% of control), % at 10 µM. 290,000 tested, 1.4% active;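 active = binding response more than 3 SD above or below the average of its plate-row segment, actives on both sides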;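 also: Alexa488 bead fluorescence after subtracting the streptavidin-only scavenger bead signal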
# Target sequence (Q99759 whole entry, looked up): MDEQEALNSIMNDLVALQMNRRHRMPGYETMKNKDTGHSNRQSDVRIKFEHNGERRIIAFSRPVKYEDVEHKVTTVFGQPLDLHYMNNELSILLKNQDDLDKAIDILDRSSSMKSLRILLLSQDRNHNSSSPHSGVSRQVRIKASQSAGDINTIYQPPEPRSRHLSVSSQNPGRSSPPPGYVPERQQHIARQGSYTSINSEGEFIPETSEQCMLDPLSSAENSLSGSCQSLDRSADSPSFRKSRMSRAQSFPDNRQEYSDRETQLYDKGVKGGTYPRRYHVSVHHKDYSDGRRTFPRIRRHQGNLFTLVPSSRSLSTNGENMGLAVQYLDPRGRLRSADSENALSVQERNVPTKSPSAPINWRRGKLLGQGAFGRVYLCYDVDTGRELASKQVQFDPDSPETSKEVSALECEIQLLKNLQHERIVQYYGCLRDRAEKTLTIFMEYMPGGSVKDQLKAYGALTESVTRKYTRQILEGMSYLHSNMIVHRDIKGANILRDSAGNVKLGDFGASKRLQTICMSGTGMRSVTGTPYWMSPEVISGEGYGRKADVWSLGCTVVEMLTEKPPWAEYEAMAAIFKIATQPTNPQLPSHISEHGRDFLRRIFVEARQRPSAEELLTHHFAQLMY
# MEKK2wt confirm – raises or lowers MEK5 binding to wildtype human MEKK2, retest; AID 1892; 5,900 tested, 2.4% active; shares compounds with MEKK3 PB1 HTS; bead flow cytometry, Alexa488-MEK5 binding to MEKK2 WT; actives lie on both sides; binding response (% of control), % at 10 µM; in the data active = binding response below about 16% or above about 210%; inactive = in between
# MEKK2mut confirm – signal of MEK5 binding to mutant human MEKK2, retest | shares compounds with MEKK3 PB1 HTS | AID 1893 | 5,900 tested, 2% active | bead flow cytometry, Alexa488-MEK5 binding to MEKK2 mutant | percent response, % at 10 µM; in the data active = percent response mostly above about 71%, no sharp cut-off; inactive = mostly below about 38%;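 also: higher means compound restores mutant binding toward wildtype level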
# MEKK3-MEK5 inh – MEKK3-MEK5 PB1 inhibition, single concentration confirmation; bead flow cytometry, Alexa488-MEK5 binding to MEKK3; hits give low values; 5,900 tested, 1.8% active; shares compounds with MEKK3 PB1 HTS; binding response (% of control), % at 10 µM;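 active = binding response below 72% of control, or above a set upper limit, though filed actives all read lower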;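 also: 100% = DMSO only wells and 0% = binding blocked by excess unlabeled MEK5; lower values mean stronger disruption of MEK5 binding to MEKK3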
# An asterisk follows results filed as active; nt = no result given; [ ] = remark or other dose. Compounds with a hit are over-represented: about 2.5% of the library has one in this group of screens.
SMILES,MEKK2 mut-MEK5,GRK2 aptamer HTS,MEKK2wt PB1 HTS,MEKK3 PB1 HTS,MEKK2wt confirm,MEKK2mut confirm,MEKK3-MEK5 inh
N#C/C(=C\c1ccccc1OCc1ccc(C(=O)O)cc1)c1ccccc1,-14.0,4.0,55.0,50.0*[inhibitor],110.0,2.0,100.0
Cc1nnc(SCC(=O)NNC(=O)C(C)C)[nH]c1=O,4.0,0.0,106.0,134.0*,107.0,-2.0,104.0
O=C(NC1CCCCC1)C(c1ccc(Cl)cc1)N1CCC2(CC1)OCCO2 (stereo not drawn),-16.0,0.0,2.0*[inhibitor],2.0*[inhibitor],109.0,5.0,107.0
CCOc1cc(N2CCOCC2)c(OCC)cc1NC(=O)CN1C(=O)N(C)C2(CCCCC2)C1=O,nt,4.0,nt,nt,nt,nt,nt
O=C(N/C(=C/c1cccs1)c1nc2ccccc2[nH]1)c1ccccc1,1.0,6.0,103.0,105.0,nt,nt,nt
Cc1cccc(N(C)C(=O)c2cc(S(=O)(=O)N3CCc4ccccc43)cn2C)c1,-2.0,0.0,98.0,102.0,nt,nt,nt
COc1cc2c(cc1OC)CN(C(=O)c1ccc(N3CCCC3)c([N+](=O)[O-])c1)CC2,nt,3.0,nt,nt,nt,nt,nt
COc1cc(/C=C2\SC(N)=NC2=O)ccc1OCC(=O)Nc1ccc(C)cc1,12.0,3.0,99.0,97.0,nt,nt,nt
O=C(OCC(=O)N1CCOCC1)c1ccc[nH]c1=O,-1.0,1.0,106.0,103.0,nt,nt,nt
Cc1ccc(-c2nn(-c3ccccc3)cc2/C=N/NS(=O)(=O)c2ccccc2)cc1,-1.0,1.0,100.0,103.0,nt,nt,nt
CN(C)C(=O)NCc1ccc(S(N)(=O)=O)cc1,-8.0,0.0,50.0,39.0*[inhibitor],100.0,1.0,102.0
Cc1ccc(C)c(-n2nnnc2SCC(=O)NCC2CCCO2)c1 (stereo not drawn),nt,1.0,nt,nt,nt,nt,nt
CCOC(=O)c1c(C)n(C)c2cc(-c3ccc(C)cc3)c(O)cc12,0.0,0.0,105.0,131.0*,103.0,1.0,103.0
CC(c1ccc2c(c1)OCO2)n1c(=S)[nH]c2ccccc2c1=O (stereo not drawn),nt,0.0,nt,nt,nt,nt,nt
CN(C)C(=O)/C(C#N)=C\c1cc(Br)c(Sc2ccc(Cl)cc2)o1,2.0,3.0,105.0,132.0*,103.0,4.0,103.0
O=C(Nc1ccc(Cl)cc1Cl)c1csc(-c2cccnc2)n1,-30.0,1.0,85.0,84.0,nt,nt,nt
O=C(Cc1ccc2c(c1)CCCC2)Nc1ccccc1Br,-25.0,1.0,58.0,43.0*[inhibitor],108.0,6.0,106.0
Cc1ccc(CNC(=O)C(=O)NCCC2=CCCCC2)cc1,3.0,2.0,99.0,72.0*[inhibitor],101.0,-6.0,103.0
COc1ccc(/C(C)=N/NC(=O)c2cc(-c3cccnc3)nc3ccccc23)cc1,0.0,0.0,110.0,147.0*,129.0,27.0,121.0
O=C(COC(=O)c1ccc(O)cc1)NCC1CCCO1 (stereo not drawn),-4.0,0.0,96.0,99.0,nt,nt,nt
Cc1ccc(-n2cc(CN3CCC(CO)(Cc4cccc(C(F)(F)F)c4)CC3)cn2)cc1,123.0*,0.0,227.0*,112.0,152.0,17.0,96.0
NC(=O)SC/C(=N\S(=O)(=O)c1ccccc1)Nc1ccccc1,2.0,0.0,101.0,102.0,nt,nt,nt
O=C(Nc1ccccc1)N(C1=NCCCCS1)c1cccc2ccccc12,4.0,0.0,116.0,127.0*,102.0,4.0,98.0
O=S(=O)(Nc1cccnc1)c1cccs1,-24.0,0.0,54.0,41.0*[inhibitor],111.0,14.0,106.0
COc1ccc(NC(=S)NC2CC3CCCC(C2)N3C2CC2)cc1 (stereo not drawn),7.0,0.0,127.0,135.0*,105.0,-2.0,102.0
SMILES,MEKK2 mut-MEK5,GRK2 aptamer HTS,MEKK2wt PB1 HTS,MEKK3 PB1 HTS,MEKK2wt confirm,MEKK2mut confirm,MEKK3-MEK5 inh
CCc1ccc(C(=O)OCC(=O)NC2CCCC2)cc1,2.0,0.0,102.0,101.0,nt,nt,nt
CC1(C)Cc2cccc(OCC(=O)Nc3cccnc3)c2O1,9.0,0.0,122.0,130.0*,98.0,-4.0,99.0
CC(Oc1ccc(Cl)cc1)c1ccnn1S(=O)(=O)c1ccccc1 (stereo not drawn),1.0,0.0,103.0,94.0,nt,nt,nt
Cc1ccc(C(=O)NN2C(=O)CSC2=S)cc1,-1.0,0.0,97.0,95.0,nt,nt,nt
CC(C)Nc1nc(NC(C)C)nc(Oc2ccc(/C=N/O)cc2)n1,7.0,3.0,94.0,124.0*,92.0,-8.0,94.0
NC1=C(O)C(=O)C(c2ccccc2)O1 (stereo not drawn),2.0,0.0,97.0,101.0,nt,nt,nt
O=C(N/N=C/c1ccc(OCc2ccccc2)cc1)c1cc[n+](Cc2ccccc2)cc1,21.0,0.0,153.0*,97.0,160.0,26.0,109.0
Cc1ccccc1C(=O)N1CCC(C(=O)Nc2cccc(S(=O)(=O)N3CCCCC3)c2)CC1,nt,4.0,nt,nt,nt,nt,nt
Cc1oc(-c2ccccc2)nc1CSc1nc2c(c(=O)[nH]1)CCC2,-8.0,0.0,74.0,60.0*[inhibitor],109.0,4.0,102.0
CCN(CC)c1ccc(C=Nc2ccc(C)cc2)c(O)c1,-6.0,2.0,69.0*[inhibitor],95.0,84.0,-15.0,92.0
Cc1cccc(OCC2Cn3c(nc4c3c(=O)[nH]c(=O)n4C)O2)c1 (stereo not drawn),7.0,2.0,106.0,106.0,nt,nt,nt
CCOC(=O)C1=C(CC)OC(N)=C(C#N)C1c1ccc(OC)c(C)c1OC (stereo not drawn),-13.0,3.0,2.0*[inhibitor],2.0*[inhibitor],95.0,-2.0,99.0
CC(=O)OCC(=O)C1=CCC2C3CCC4=CC(=O)C=CC4(C)C3(F)C(OC(C)=O)CC12C (stereo not drawn),-2.0,5.0,37.0*[inhibitor],62.0*[inhibitor],103.0,0.0,102.0
Cc1ccc(S(=O)(=O)N2CCCNCC2)cc1,2.0,2.0,101.0,104.0,nt,nt,nt
O=C(Nc1ccc(C(=O)N2CCOCC2)cc1)c1ccccc1[N+](=O)[O-],2.0,3.0,99.0,98.0,nt,nt,nt
CCC(NS(=O)(=O)c1ccc(OC)cc1)C(=O)O (stereo not drawn),-4.0,4.0,89.0,80.0,nt,nt,nt
CN(C)CCCN(C(=O)c1ccc(S(=O)(=O)N(C)C2CCCCC2)cc1)c1nc2ccc(Br)cc2s1,32.0*,0.0,195.0*,103.0,174.0,29.0,74.0
CCOC(=O)C1CCN(CC(O)COc2ccc(C(C)(C)CC)cc2)CC1 (stereo not drawn),-21.0,0.0,0.0*[inhibitor],2.0*[inhibitor],124.0,13.0,110.0
CCOCC(=O)Nc1ccc(C)c(Cl)c1,-6.0,1.0,85.0,77.0*[inhibitor],104.0,7.0,103.0
COc1ccc(CN2CCNC(=O)C2CC(=O)NC2CCCCCC2)cc1C (stereo not drawn),3.0,0.0,121.0,104.0,nt,nt,nt
